Data on 35 compounds can be found in PubChem BioAssay.

This experiment has as its system Sonic hedgehog protein (Shh). Put plainly: small-molecule binders of Shh protein, primary screen, biochemical, small-molecule microarray, 635/667 nm fluorescence (AID 1151).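 Also: Shh protein binding to compounds spotted on small-molecule microarray slides; score combines spot fluorescence intensity with signal-to-noise across triplicate slides.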 The following applies: small-molecule microarray binding, 635 nm fluorescence; higher = more signal.
Compound `CC(C)Cc1ccc(CN2CC[C@@H](NC(=O)Nc3ccccc3)C2)cc1` showed a composite z-score of 0.826. The compound `CC(C)C[C@@H]1NC(=O)[C@@H]2C[C@H](C(=O)NCCCCN(C)C)[C@H](c3cccc(OCCO)c3)N2C1=O` came in with a composite z-score of 1.24. Compound `CC1CC/C=C\[C@H]2OC34C=CCN(C(C)C)C(=O)[C@H]3N(CCCCCCO)C(=O)[C@@H]4C2C(=O)O1` (stereo not given in full) gave a composite z-score of -0.159.

For the compound `COc1ccc(CCNC(=O)[C@@]2(Sc3ccc(C)cc3)CC(=O)N(C3Cc4ccccc4C3)[C@@H]2c2ccc(CO)cc2)cc1`, the composite z-score was 2.07. On to `COc1ccc(-c2nc(-c3ccccc3)c3c(c2C)CO[Si]3(C(C)C)C(C)C)cn1`, for which the composite z-score was 0.848. `CCCC[C@@H]1C[C@H]1[C@@H](NC(=O)c1cccs1)c1ccc(C(F)(F)F)cc1` displayed a composite z-score of 0.652. For `CN1C(=O)C2C=CC(C(O)c3ccc(F)cc3)N(Nc3ccccc3)C2C1=O` (stereo not given) the value was 0.137; for `OCC1CC(c2ccccc2)=NO1` (stereo not given), 0.0003. `COC1OC[C@]2(C)[C@H]3C4=C(CN2C(=O)OC(C)(C)C)[C@H](C)C(CO)C(CO)C4CC[C@@H]13` (stereo not given in full) showed a composite z-score of -0.0425. Take `NCCCCCCNC(=O)[C@@H]1C[C@@H]2C(=O)N[C@@H](CCCCN)C(=O)N2[C@@H]1c1cccc(OCCO)c1`: the composite z-score was 1.5. Then `CCOC(=O)C1=C[C@@H](c2ccccc2)N(S(=O)(=O)c2ccc(C)cc2)[C@H]1c1ccccc1Cl`, with 0.844; and `CCOc1cc(C(O)C2C=CC3C(=O)N(c4ccccc4)C(=O)C3N2Nc2ccc(C#N)cc2)ccc1O` (stereo not given), with -0.373.

The compound `CCCCCCCCCCC(O)C1C=CC2C(=O)N(C)C(=O)C2N1NC(=O)OC(C)(C)C` (stereo not given) came in with a composite z-score of -0.813. Take `NCCCCCNC(=O)[C@@H]1C[C@@H]2C(=O)NCC(=O)N2[C@@H]1c1cccc(OCCO)c1`: the composite z-score amounted to 1.29.

With `[N-]=[N+]=NCc1ccccc1[C@H]1OC(c2ccc(OCCCO)cc2)=N[C@@]1(CCS(=O)(=O)c1ccccc1)C(=O)N1CCCCC1`, the composite z-score was determined as 0.155. As to `CCOC(=O)C[C@H]1[C@H](OC(=O)c2ccccc2-c2ccccc2)[C@@H](NC(=O)c2ccc(-c3ccccc3)cc2)c2cc(OCCCO)ccc2N1C(=O)c1ccc2ccccc2n1`, the composite z-score amounted to 0.701.

As for `CCCCCCc1nc(C2CC2)cc2c1[Si](C(C)C)(C(C)C)OC2`, the composite z-score is -0.694. `O=C1C[C@@](C(=O)NCCN2CCOCC2)(c2ccc([N+](=O)[O-])cc2)[C@@H](c2ccc(CO)cc2I)N1C1CCCCC1`: the composite z-score was 1.92. On to `COC(=O)[C@@]1(Cc2ccc(OC)cc2)[C@H]2c3cc(C(=O)N4CCCC4)n(Cc4c(-c5ccccc5)noc4C)c3C[C@H]2CN1C(=O)c1ccccc1`, for which the composite z-score is -0.314. In the case of `CC(C)(C)N1CC=CC23O[C@@H]4C=CCCOC(=O)C4[C@H]2C(=O)N(CCO)[C@@H]3C1=O` (stereo not given in full), the composite z-score amounted to 1.09. For `O=C1O[C@@H](c2ccccc2)[C@@H](c2ccccc2)N2[C@@H](c3ccccc3OCCO)[C@]3(C(=O)Nc4ccc(C#CCCO)cc43)[C@@H](C(=O)N3CCCCCCC3)[C@H]12` the value was 1.78; for `CO[C@]12C=C(Br)[C@@H](C[C@@H]1c1cccc(C)c1)[C@@]1(CO1)C2=O`, 0.841. `O=C1C2C=CC(C(O)c3ccccc3)N(Nc3ccccc3F)C2C(=O)N1c1ccccc1` (stereo not given) showed a composite z-score of -0.244. Compound `CC[C@H]1C2=C3C(CC[C@H]4C(OCc5ccc(F)cc5C(F)(F)F)OC[C@](C)([C@@H]34)N(C(=O)OC(C)(C)C)C2)C(COC)C1COC` (stereo not given in full) returned a composite z-score of -1.3. `Cc1ccc(S[C@]2(C(=O)O)CC(=O)N(C3Cc4ccccc4C3)[C@@H]2c2ccc(CO)cc2)cc1` returned a composite z-score of -0.3.

In the case of `COc1ccc(NC(=O)O[C@H]2[C@H](OC(=O)Nc3ccccc3)[C@@H](OC(=O)Nc3ccccc3)[C@@H](OC)O[C@@H]2CO)cc1`, the composite z-score was determined as 1.17. For `CCCC[C@@H]1C[C@H]1[C@@H](NC(=O)Cc1ccccc1)c1ccc(-c2ccccc2)cc1`, the composite z-score is -0.756.

Compound `N#Cc1ccc(NN2C(C(O)c3ccc(F)cc3)C=CC3C(=O)N(c4ccccc4)C(=O)C32)cc1` (stereo not given) showed a composite z-score of -0.304. For `[N-]=[N+]=NCc1ccccc1C[C@]1(C(N)=O)N=C(c2ccc(OCCCO)cc2)O[C@H]1c1ccccc1` the value was -1.23; for `COCCCNC(=O)[C@@]1(Cc2ccccc2N=[N+]=[N-])N=C(c2ccc(OCCCO)cc2)O[C@H]1c1ccccc1`, 0.55; for `CN(C)CCCNC(=O)[C@@H]1c2ccccc2C(=O)N(Cc2ccccc2Cl)[C@H]1c1ccc(CO)cc1`, -0.12. For `C=C(/C(=C/C[C@H](OC(=O)c1ccncc1)c1ccc(CO)o1)c1cc(C(=O)OC)ccc1OC)C(C)C` the value was 1.36. Then `C=CCC(OC(C)=O)[C@@H]1[C@@H](N(Cc2ccc(-c3cccc(C(F)(F)F)c3)o2)C(=O)c2ccc(-c3ccccc3)cc2)c2cc(OCCCO)ccc2N1C(=O)c1ccc2ccccc2n1` (stereo not given in full), with 0.406.

Take `CCCCN1CC=CC23O[C@@H]4/C=C\CCC(C)OC(=O)C4[C@H]2C(=O)N(C(CO)C(C)C)[C@@H]3C1=O` (stereo not given in full): the composite z-score was found to be 1.42.

In turn, `[N-]=[N+]=Nc1ccccc1[C@H]1OC(c2ccc(OCCCO)cc2)=N[C@@]1(Cc1ccccc1)C(=O)N1CCCCC1` returned a composite z-score of 0.021.
